Results filed as inconclusive are left out. Values without a mark were called inactive. Activity calls are given as the source filed them. Calls come from the whole dose curve; as a rule, active = well fitted inhibition curve with a large enough effect; inconclusive = small, poorly fitted or top-dose-only effect, or effect the other way; inactive = flat fitted curve, though single readings scatter.
These compounds were tested against D(1A) dopamine receptor (Homo sapiens) (UniProt P21728) (assay: HTS Assay for Allosteric Agonists of the Human D1 Dopamine Receptor: Primary Screen for Antagonists (AID 488983; note: nearly all actives have a fitted effect of over 65% in size)). Conditions: D1 receptor cell assay, antagonist mode, qHTS titration; series mostly up to 41.8 µM; activity change, negative = inhibition: at the top concentration.
Sequence of D(1A) dopamine receptor (Homo sapiens) (P21728 whole entry, looked up): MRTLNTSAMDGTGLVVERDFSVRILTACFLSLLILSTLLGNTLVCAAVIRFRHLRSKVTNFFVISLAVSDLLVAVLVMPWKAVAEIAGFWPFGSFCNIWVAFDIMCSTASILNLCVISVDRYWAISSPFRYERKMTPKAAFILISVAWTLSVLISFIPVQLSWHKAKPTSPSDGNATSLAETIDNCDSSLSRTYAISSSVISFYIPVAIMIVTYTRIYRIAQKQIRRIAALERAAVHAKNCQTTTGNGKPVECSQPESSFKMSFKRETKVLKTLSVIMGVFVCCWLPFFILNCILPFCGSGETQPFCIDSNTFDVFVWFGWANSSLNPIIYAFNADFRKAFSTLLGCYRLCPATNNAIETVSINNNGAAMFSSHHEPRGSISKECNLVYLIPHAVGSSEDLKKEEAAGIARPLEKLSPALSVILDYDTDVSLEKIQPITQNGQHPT
Description: Dopamine receptors (DARs) are involved in the etiology and/or therapy of a number of neuropsychiatric and endocrine disorders. For instance, all receptor-based antiparkinsonian drugs work via stimulating the […] DAR subtype whereas all FDA-approved antipsychotic agents are antagonists of this receptor. […] There are three different types of allosteric modulators that we are seeking, two of which will stimulate or augment receptor signaling, allosteric agonists and potentiators, while the third, allosteric antagonists, will attenuate receptor signaling. The present primary screening assay measures compound agonism by tracking calcium flux in a […], inducible Hek293 Trex D1 cell line.
Freshly passaged cells are plated in 1536 well black, clear bottom plates at a density of 4000 cells/well in 3 ul of complete media containing 1x tetracycline inducer. After an overnight incubation at 30 C in 5% CO2, cells are loaded with 2 ul of the no wash Calcium Assay Kit (ABD Bioquest) and incubated at room temperature for 30 to 90 minutes. A 10 cycle (1 second/cycle) baseline measurement is taken and then the FDSS online 1536 pintool delivers 23 nl of compound library (as well as dopamine controls) to the plate. The plate is measured for kinetically at 1 cycle/sec for 180 seconds and is considered to be the agonist portion of the assay (eg, compounds which activate a positive calcium response during this portion are flagged as potential agonists). Following the 180 second read, 1 ul of an EC80 of dopamine is delivered by an onboard pipette head. Measurements are taken kinetically for an additional 180 seconds.
% is set by controls: 0 for no effect and ±100 for the full control effect; potency is the fitted concentration of half-maximal effect.

Compound | activity change, negative = inhibition [%] | Potency
CC1=C(/C=C/C(C)=C/C=C/C(C)=C\C(=O)O)C(C)(C)CCC1 | 2.51 | 
S=C(S)N1CCCC1 | 14.4 | 
NCCC1CCCC(CCN)N1 (stereo not given) | 1.02 | 
O=c1oc(Cl)c(Cl)c2ccccc12 | -7.19 | 
CC[C@H](NC(=O)c1c(C)c(-c2ccccc2)nc2ccccc12)c1ccccc1 | -4.65 | 
CC(=O)NNC(=O)N1Cc2ccccc2Oc2ccc(Cl)cc21 | -17.3 | 
O=C1Cc2c([nH]c3ccc(Br)cc23)-c2ccccc2N1 | -21.1 | 
COc1cc(/C=C(\C#N)C(=O)Nc2nnc(C(F)(F)F)s2)ccc1OCc1ccc(C(F)(F)F)cc1C(F)(F)F | -16.1 | 
O=c1cc(O)cc(/C=C/c2ccc(O)c(O)c2)o1 | 9.18 | 
CCC1(O)CC2CN(CCc3c([nH]c4ccccc34)[C@@](C(=O)OC)(c3cc4c(cc3OC)N(C)C3[C@]45CCN4CC=C[C@@](CC)([C@@H](OC(C)=O)[C@]3(O)C(=O)OC)[C@H]45)C2)C1 (stereo not given in full) | 2.48 | 
N#Cc1cc([N+](=O)[O-])c2sc(C(N)=O)[n+]([O-])c2c1 | 6.97 | 
C=C(C)C1CC=C(C(=O)O)CC1 (stereo not given) | 6.05 | 
Nc1nc2[nH]c(=O)cnc2c(=O)[nH]1 | 5.59 | 
CCCCCC(O)CCCC(=O)O (stereo not given) | -0.341 | 
CCCC[C@@]1(C2CCCC2)Cc2cc(OCC(=O)O)c(Cl)c(Cl)c2C1=O | 4.94 | 
N[C@H](C(=O)O)[C@H]1C[C@@H]1C(=O)O | -0.439 | 
C[C@@]1(C2CCCC2)Cc2cc(OCC(=O)O)c(Cl)c(Cl)c2C1=O | 7.32 | 
CC1CCN=C(N)S1 (stereo not given) | 20.9 | 
Cn1c(=O)c2[nH]c(C3CCCC3)nc2n(C)c1=O | -5.07 | 
CCCCCCC/C=C\CCCCCCCCC(=O)O | -7.17 | 

Compound | activity change, negative = inhibition [%] | Potency
N[C@@H](Cc1ccc(F)cc1)C(=O)O | -8.1 | 
NC(Cc1cccc(-c2ccccc2CP(=O)(O)O)c1)C(=O)O (stereo not given) | 1.52 | 
CO/N=C(\C(=O)N[C@@H]1C(=O)N2C(C(=O)O)=C(CSc3nc(=O)c(O)nn3C)CSC12)c1csc(N)n1 (stereo not given in full) | 16.3 | 
O=c1onc2n1-c1cc(Br)ccc1OC2 | 4.65 | 
COc1ccc(NC(=O)c2ccc(-c3ccc(-c4noc(C)n4)cc3C)cc2)cc1N1CCN(C)CC1 |  | 20 µM (active)
Nc1ccc2c3c(cccc13)C(=O)NC2=O | -13.8 | 
CCCCC[C@H](CC(=O)NO)C(=O)N[C@H](C(=O)N1CCC[C@H]1CO)C(C)C | 12.5 | 
Cn1c(=O)[nH]c2ncn(C)c2c1=O | 0.319 | 
Nc1ccc(CCNc2ncnc3c2ncn3C2OC(CO)C(O)C2O)cc1 (stereo not given) | 0.623 | 
CCN(CC)CCCCCCCCOC(=O)c1cc(OC)c(OC)c(OC)c1 | -19.8 | 
NC(N)=[N+]1CCc2ccccc2C1 | -6.35 | 
N#C/C(=C\c1ccc(O)c(O)c1)C(=O)NCCc1ccccc1 | -13.8 | 
NC(=O)CC[C@H](N)C(=O)O | -2.86 | 
CCCCCCCCCCCCCCCCCCOC[C@H](COP(=O)([O-])OCC[N+](C)(C)C)OC | -9.4 | 
CC(C)C[C@H](NC(=O)[C@H](O)[C@H](N)Cc1ccccc1)C(=O)O | -0.18 | 
CC#CCOC(=O)c1c(C)nc2sc3c(c2c1N)CCC(O)C3 (stereo not given) | -19.8 | 
N=S(=O)(O)Cc1noc2ccccc12 | -9.7 | 
CC(C)(C)c1ccc(/C=C/C(=O)Nc2ccc3c(c2)OCCO3)cc1 | 13.7 | 
NC(N)=N[C@@H](CCC(=O)O)C(=O)O | -14.9 | 
O=c1[nH]ccc2c(O)cccc12 | -1.86 | 
